High-throughput results: PubChem BioAssay, National Center for Advancing Translational Sciences (NCATS)
Shown are actives, neighbours in structure and some others; about 6.9% of the full set was active somewhere.
Vif-A3G inh: Vif-A3G binding inhibition; HeLa A3G-eYFP + Vif (tagged APOBEC3G with the HIV-1 protein that degrades it), YFP fluorescence, overnight; Potency, µM (titrated, usually from 46.1 µM), inactives show at the top dose activity, negative = active, usual class: inhibitors; actives 0.076% (n = 410,000); also: potency is read from the fitted curve at half-maximal effect; % is scaled to controls: 0 for no effect and ±100 for the full control effect; nearly all actives have a fitted effect of over 60% in size
Target sequence (Q9HC16 whole entry, looked up): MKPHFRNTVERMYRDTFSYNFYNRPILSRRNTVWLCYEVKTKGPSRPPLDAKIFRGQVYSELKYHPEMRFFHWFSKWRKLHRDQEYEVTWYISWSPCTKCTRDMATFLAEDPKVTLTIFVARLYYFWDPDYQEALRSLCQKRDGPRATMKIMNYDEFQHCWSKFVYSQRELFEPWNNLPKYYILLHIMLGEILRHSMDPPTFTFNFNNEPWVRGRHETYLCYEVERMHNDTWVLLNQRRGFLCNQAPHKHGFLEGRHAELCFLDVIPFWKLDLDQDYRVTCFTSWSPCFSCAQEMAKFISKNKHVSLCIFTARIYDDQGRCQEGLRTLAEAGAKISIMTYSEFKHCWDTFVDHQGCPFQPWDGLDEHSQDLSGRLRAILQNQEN
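HeLa cells stably expressing Vif and C-terminally eYFP-tagged A3G, seeded overnight at 37 deg C, then exposed to compound by pintool overnight at 37 deg C. Rise in yellow fluorescence (Ex 488/Em 500-530, Acumen) marks blocked Vif-driven A3G degradation.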
SW480 rereplic: DNA re-replication induction in SW480 cells. SW480 DNA re-replication, Hoechst DNA content imaging, 48 h. Potency, µM (series often up to 46.1 µM), without a hit: at the top dose re-replication activation, most hits filed as activators. actives 1.8% (n = 340,000); also: potency is read from the fitted curve at half-maximal effect; % of control where 0% means no effect; nearly all actives have a fitted effect of over 55% in size
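First, 250 cells per well were seeded. Next, compound or vehicle (23 nL) was pinned in, plates sat 48 hr at 37 C. Finally Hoechst was added for 40 min before fluorescence scanning.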
Giardia kill: kills Giardia lamblia; Giardia lamblia trophozoite viability; activity change, % at 7.66 µM, hits read low; actives 0.15% (n = 340,000); AID 540267; in the data active = activity change below about -80%; inconclusive = between about -30% and that limit;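 also: parasites exposed to compound for two days anaerobically before the ATP read; % is scaled to controls: 0 for no effect and ±100 for the full control effect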
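Anaerobic 48 hrs incubation at 37 deg C of 100 trophozoites/well with test compounds; ATPLite 1-Step luminescence, 15-30 min RT, reports cellular ATP as viability.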
Vif-A3F inh: blocks the Vif interaction with APOBEC3F; Potency, µM (top dose mostly 46.1 µM), for inactives: at the top dose activity, negative = active; actives 0.2% (n = 390,000); HeLa A3F-eYFP + Vif (tagged APOBEC3F with the HIV-1 protein that degrades it), YFP fluorescence increase; AID 602313; also: potency is read from the fitted curve at half-maximal effect; % of control where 0% means no effect; nearly all actives have a fitted effect of over 65% in size
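HeLa cells stably expressing A3F-eYFP plus Vif, plated and incubated overnight at 37 deg C, then exposed to compounds overnight at 37 deg C. Blocked degradation read as raised yellow fluorescence (Ex 488/Em 500-530).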
IL-1B inflam inh: inhibitors of inflammasome signaling (IL-1 beta secretion); THP-1 LPS/ATP IL-1B secretion, AlphaLISA, 16 h; active compounds read low; activity change, % at 57.5 µM; actives 4.7% (n = 360,000); AID 743279; in the data active = activity change below about -50%; inconclusive = mostly about -30% to -49%; also: % is scaled to controls: 0 for no effect and ±100 for the full control effect
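THP-1 cells pretreated 1 hr with compounds (up to 57.5 uM final), then stimulated with LPS (250 ng/mL final) plus ATP (1.25 mM final); secreted IL-1B measured by AlphaLISA after 16 hr, decreased signal indicating inhibition.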
MCF10A rerep: induces DNA re-replication in MCF 10a normal breast cells; MCF 10A DNA re-replication, Hoechst nuclear intensity, 48 h; Potency, µM (doses to about 46.1 µM), for inactives: top-dose activity, positive = re-replication, hits mostly activators; actives 2.9% (n = 350,000); AID 624296; also: potency is read from the fitted curve at half-maximal effect; % of control where 0% means no effect; nearly all actives have a fitted effect of over 50% in size
The depositor's hits bear a star; ? = inconclusive; / = not tested or not shown; ! = not confirmed by another sample; [ ] = dose if it differs, or a comment. Unless noted, calls follow the shape of the dose curve; as a rule, active = well fitted curve in the direction sought with a large enough effect; inconclusive = small, poorly fitted or top-dose-only effect, or another doubt; inactive = no such curve, though single readings can be large; an effect the other way counts as inactive or inconclusive.

SMILES	Vif-A3G inh	SW480 rereplic	Giardia kill	Vif-A3F inh	IL-1B inflam inh	MCF10A rerep
Cc1ccc(C(=O)CSc2nnc(COc3cccc4cccnc34)o2)cc1	-4.0%	-7.2%	-18.7	-2.8%	?	-0.8%
Cc1cc(/C=C(\C#N)C(=O)Nc2ccccc2)c(C)n1-c1cccnc1	-3.4%	9.6%	1.6	-3.2%	-76.4*	7.9%
CCN(CC)C(=O)CN1C(=O)/C(=C/c2ccccc2)SC1=S	-0.3%	25.8%	25.5	-11.7%	-62.1*	?
O=C(c1ccccc1)c1ccc(OCCOCCN2CCN(Cc3ccccc3)CC2)cc1	5.4%	?	-11.3	1.6%	?	?
CC(=O)N1CCCC(N2CCN(c3cccc(C(F)(F)F)c3)CC2)C1 (centres undefined)	1.0%	-15.5%	-16.4	2.1%	-5.4	2.1%
O=C(CSc1ccc2ccccc2c1)NCCc1ccc(O)c(O)c1	?	0.0%	-21.6	-13.8%	-52.9*	?
O=C(CCl)Nc1cc2[nH]c(=O)[nH]c2cc1Br	-16.6%	?	1.7	12.8%	-100.7*	20.6µM*
C[C@H](CO)N1C[C@H](C)[C@H](CN(C)S(=O)(=O)c2cccs2)Oc2ccc(NC(=O)Nc3ccc4c(c3)OCO4)cc2CC1=O	-14.2%	16.4µM*	-4.5	-8.5%	?	?
COc1ccc(NC(=S)N(Cc2ccc(N(C)C)cc2)Cc2ccco2)cc1	-3.9%	5.8%	-5.4	-15.2%	-76.2*	-1.9%
O=C(CCCOc1ccc(Cl)cc1Cl)N/N=C\C1CCCCC1	0.8%	29.9%	16.1	-6.9%	-50.5*	?
CSCC[C@H](NC(=O)c1cc2c([nH]c3ccccc32)c(-c2ccccc2)n1)C(=O)O	-0.4%	23.1µM*	5.4	1.4%	4.1	0.1%
Clc1ccc(-c2nc(NCCN3CCOCC3)c3ccccc3n2)cc1	-10.3%	?	4.8	3.8%	-61.0*	?
Cc1ccc(C)c(NC(=O)c2cc(-c3ccccc3)nn2-c2ccccc2)c1	-1.2%	?	-4.8	-18.0%	-21.1	?
Cc1noc(NS(=O)(=O)c2ccc(N/C=C\C(=O)c3ccc(Br)cc3)cc2)c1C	0.1%	-11.9%	9.8	6.4%	43.7	?
COC(=O)Cn1c(=O)c2c(n(Cc3ccccc3)c1=O)N/C(=C/c1ccc(Br)cc1)C2=O	?	?	15.8	?	-1.2	4.61µM*
COc1ccc(C)cc1NC(=O)Cn1c(=O)n(Cc2nc(C)no2)c(=O)c2ccccc21	3.6%	/	/	-1.4%	/	/
COc1ccc(Nc2ccc(C(N)=O)cc2[N+](=O)[O-])cc1	1.7%	-0.2%	-11.2	1.8%	-60.6*	-2.8%
CC12CC3CC(C)(C1)CC(Nc1nc(N4CCOCC4)nc4ccccc14)(C3)C2	-0.9%	-0.7%[9.22 µM]	4.6	-5.1%	27.5	-7.3%
CC(C)OCCCN(C)C1CCN(S(=O)(=O)c2ccc(-c3cc(C(F)(F)F)no3)s2)CC1	-1.2%	14.6µM*	?	2.3%	?	15.0%
Cc1ccc(NC(=O)Cn2c(-c3ccc(F)cc3)cnc2SCC(=O)Nc2c(C)cccc2C)cc1	-0.5%	?	-5.6	-27.0%	1.7	4.61µM*
CCOc1ccc(OCC)c(NS(=O)(=O)c2cc(-c3onc(C)c3C)ccc2OC)c1	-4.5%	/	/	-2.8%	/	/
COc1ccc(CC(=O)Nc2nc(C(C)(C)C)cs2)cc1	2.6%	?	-23.6	-8.0%	-108.0*	?
CCc1cccc(NC(=O)C(Cc2ccccc2)n2cccc2)c1 (centres undefined)	-4.5%	/	/	-5.6%	/	/
Cc1cccc(NC(=O)C2CCN(S(=O)(=O)c3c(C)c(C)cc(C)c3C)CC2)n1	1.5%	13.9%	17.1	1.8%	-89.3*	?
Cn1cc(S(=O)(=O)N2CCCC2)cc1C(=O)Nc1ccc(C(F)(F)F)cc1	7.5%	/	/	-0.3%	/	/
CCOC(=O)c1sc(SC)c2c1CCC/C2=N/OC	-2.4%	-13.3%	-2.5	10.3%	12.4	1.2%
